Source: PubChem BioAssay AID1159580 (chemical genetic matrix, 2015)
“And” between values parts separate entries of the source, which are not always exact repeats. Identical values can stand only once. Out of some 5,500 compounds screened, about 2,000 (36%) were called active. Roughly 18% stayed inconclusive and do not appear here. Rule as the data show it: active = normalized growth mostly below about 0.91 (no sharp cut-off); inconclusive = no clear call, values can overlap the other calls; inactive = mostly above about 0.92. This is one part of the list.

Assay: chemical genetic growth profiling, strain panel (AID 1159580);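 also: tested at 20 µM; growth read once vehicle control cultures reached saturation at 30 °C; 1 = growth at the plate median or of vehicle wells; lower values mean less growth of the strain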
Conditions: growth OD

Measured: normalized growth

CC(=O)N1CCCC1C(=O)O (configuration not stated)
inactive: S. cerevisiae deletion strains, locus YAL013W, strain DEP1, stronger effect = lower value 1.01 | S. cerevisiae deletion strains, locus YBR021W, strain FUR4, stronger effect = lower value 0.977 | S. cerevisiae deletion strains, locus YBR229C, strain ROT2, stronger effect = lower value 1.01 | S. cerevisiae deletion strains, locus YCL029C, strain bik1, stronger effect = lower value 1.03 | S. cerevisiae deletion strains, locus YDL035C, strain GPR1, stronger effect = lower value 1.02 | S. cerevisiae deletion strains, locus YDL074C, strain BRE1, stronger effect = lower value 1.02 | S. cerevisiae deletion strains, locus YDL101C, strain DUN1, stronger effect = lower value 1.01 | S. cerevisiae deletion strains, locus YDL134C, strain PPH21, stronger effect = lower value 1.01 | S. cerevisiae deletion strains, locus YDL185W, strain tfp1, stronger effect = lower value 1.02 | S. cerevisiae deletion strains, locus YDL192W, strain arf1, stronger effect = lower value 1.03 | S. cerevisiae deletion strains, locus YDR101C, strain arx1, stronger effect = lower value 1.02 | S. cerevisiae deletion strains, locus YDR150W, strain NUM1, stronger effect = lower value 1.01 | S. cerevisiae deletion strains, locus YDR162C, strain NBP2, stronger effect = lower value 1.01 | S. cerevisiae deletion strains, locus YDR318W, strain mcm21, stronger effect = lower value 1.02 | S. cerevisiae deletion strains, locus YDR388W, stronger effect = lower value 1.02 | S. cerevisiae deletion strains, locus YDR502C, strain sam2, stronger effect = lower value 1.02 | S. cerevisiae deletion strains, locus YEL061C, strain CIN8, stronger effect = lower value 1.01 | S. cerevisiae deletion strains, locus YER110C, stronger effect = lower value 1.03 | S. cerevisiae deletion strains, locus YER155C, strain BEM2, stronger effect = lower value 1 | S. cerevisiae deletion strains, locus YER167W, strain BCK2, stronger effect = lower value 1.01 | S. cerevisiae deletion strains, locus YGL078C, strain dbp3, stronger effect = lower value 1.02 | S. cerevisiae deletion strains, locus YGL086W, strain mad1, stronger effect = lower value 1.01 | S. cerevisiae deletion strains, locus YGL248W, strain PDE1, stronger effect = lower value 1.01 | S. cerevisiae deletion strains, locus YGR078C, strain PAC10, stronger effect = lower value 1 | S. cerevisiae deletion strains, locus YGR135W, strain pre9, stronger effect = lower value 1.02 | S. cerevisiae deletion strains, locus YGR229C, strain SMI1, stronger effect = lower value 0.99 | S. cerevisiae deletion strains, locus YGR252W, strain gcn5, stronger effect = lower value 1.03 | S. cerevisiae deletion strains, locus YHR030C, strain SLT2, stronger effect = lower value 1.01 and 0.953 | S. cerevisiae deletion strains, locus YHR079C, strain IRE1 (second series), stronger effect = lower value 1.02 | S. cerevisiae deletion strains, locus YHR079C, strain IRE1, stronger effect = lower value 0.975 | S. cerevisiae deletion strains, locus YHR094C, strain hxt1, stronger effect = lower value 1.02 | S. cerevisiae deletion strains, locus YHR129C, strain ARP1, stronger effect = lower value 1.01 | S. cerevisiae deletion strains, locus YHR200W, strain rpn10, stronger effect = lower value 1.03 | S. cerevisiae deletion strains, locus YIL066C, strain RNR3, stronger effect = lower value 1.02 | S. cerevisiae deletion strains, locus YIL073C, strain SPO22, stronger effect = lower value 1.08 | S. cerevisiae deletion strains, locus YIL125W, strain kgd1, stronger effect = lower value 1.02 | S. cerevisiae deletion strains, locus YIR030C, strain dcg1, stronger effect = lower value 1.02 | S. cerevisiae deletion strains, locus YJL095W, strain BCK1, stronger effect = lower value 1.01 and 0.981 | S. cerevisiae deletion strains, locus YJL134W, strain LCB3, stronger effect = lower value 1.01 | S. cerevisiae deletion strains, locus YJL168C, strain set2, stronger effect = lower value 1.02 | S. cerevisiae deletion strains, locus YJL187C, strain SWE1 (second series), stronger effect = lower value 1.02 | S. cerevisiae deletion strains, locus YJR043C, strain POL32, stronger effect = lower value 0.995 | S. cerevisiae deletion strains, locus YJR066W, strain TOR1, stronger effect = lower value 0.872 | S. cerevisiae deletion strains, locus YJR075W, strain HOC1, stronger effect = lower value 1 | S. cerevisiae deletion strains, locus YKL009W, strain mrt4, stronger effect = lower value 1.02 | S. cerevisiae deletion strains, locus YKL068W, stronger effect = lower value 1.03 | S. cerevisiae deletion strains, locus YKL085W, strain MDH1 (second series), stronger effect = lower value 1.01 | S. cerevisiae deletion strains, locus YKL085W, strain MDH1, stronger effect = lower value 1.01 | S. cerevisiae deletion strains, locus YKL190W, strain CNB1, stronger effect = lower value 1.01 | S. cerevisiae deletion strains, locus YKR001C, strain vps1, stronger effect = lower value 1.02 | S. cerevisiae deletion strains, locus YLR039C, strain RIC1, stronger effect = lower value 1.03 | S. cerevisiae deletion strains, locus YLR058C, strain SHM2, stronger effect = lower value 1.01 | S. cerevisiae deletion strains, locus YLR102C, strain apc9, stronger effect = lower value 1.02 | S. cerevisiae deletion strains, locus YLR113W, strain HOG1, stronger effect = lower value 1.01 | S. cerevisiae deletion strains, locus YLR262C, strain YPT6, stronger effect = lower value 1.05 | S. cerevisiae deletion strains, locus YLR268W, strain sec22, stronger effect = lower value 1.03 | S. cerevisiae deletion strains, locus YLR330W, strain CHS5, stronger effect = lower value 1.01 | S. cerevisiae deletion strains, locus YLR342W, strain FKS1 (second series), stronger effect = lower value 0.987 | S. cerevisiae deletion strains, locus YLR371W, strain rom2, stronger effect = lower value 1.01 | S. cerevisiae deletion strains, locus YLR418C, strain cdc73, stronger effect = lower value 1.04 | S. cerevisiae deletion strains, locus YML016C, strain PPZ1, stronger effect = lower value 1.01 | S. cerevisiae deletion strains, locus YML032C, strain rad52, stronger effect = lower value 1.02 | S. cerevisiae deletion strains, locus YML124C, strain tub3, stronger effect = lower value 1.03 | S. cerevisiae deletion strains, locus YMR078C, strain ctf18, stronger effect = lower value 1.04 | S. cerevisiae deletion strains, locus YMR223W, strain ubp8, stronger effect = lower value 1.01 | S. cerevisiae deletion strains, locus YMR263W, strain SAP30, stronger effect = lower value 1 | S. cerevisiae deletion strains, locus YMR307W, strain GAS1, stronger effect = lower value 0.996 | S. cerevisiae deletion strains, locus YNL067W, strain RPL9B, stronger effect = lower value 1 | S. cerevisiae deletion strains, locus YNL128W, strain TEP1, stronger effect = lower value 1.01 | S. cerevisiae deletion strains, locus YNL153C, strain GIM3, stronger effect = lower value 1 | S. cerevisiae deletion strains, locus YNL183C, strain NPR1, stronger effect = lower value 0.883 | S. cerevisiae deletion strains, locus YNL233W, strain BNI4, stronger effect = lower value 1.01 | S. cerevisiae deletion strains, locus YNL250W, strain rad50, stronger effect = lower value 1.02 | S. cerevisiae deletion strains, locus YNL271C, strain bni1, stronger effect = lower value 1.03 | S. cerevisiae deletion strains, locus YNL298W, strain CLA4, stronger effect = lower value 1.04 | S. cerevisiae deletion strains, locus YNL307C, strain MCK1, stronger effect = lower value 1.03 | S. cerevisiae deletion strains, locus YNL322C, strain KRE1, stronger effect = lower value 1.01 | S. cerevisiae deletion strains, locus YNR052C, strain pop2, stronger effect = lower value 1.03 | S. cerevisiae deletion strains, locus YOL006C, strain TOP1, stronger effect = lower value 1.03 | S. cerevisiae deletion strains, locus YOL012C, strain htz1 1.51 | S. cerevisiae deletion strains, locus YOL147C, strain pex11, stronger effect = lower value 1.02 | S. cerevisiae deletion strains, locus YOR061W, strain CKA2, stronger effect = lower value 1.01 | S. cerevisiae deletion strains, locus YOR069W, strain VPS5, stronger effect = lower value 1 | S. cerevisiae deletion strains, locus YOR136W, strain idh2, stronger effect = lower value 1.02 | S. cerevisiae deletion strains, locus YOR144C, strain elg1, stronger effect = lower value 1.02 | S. cerevisiae deletion strains, locus YOR184W, strain ser1, stronger effect = lower value 1.03 | S. cerevisiae deletion strains, locus YOR231W, strain MKK1, stronger effect = lower value 0.979 | S. cerevisiae deletion strains, locus YOR316C, strain cot1, stronger effect = lower value 1.02 | S. cerevisiae deletion strains, locus YPL055C, strain LGE1, stronger effect = lower value 1 | S. cerevisiae deletion strains, locus YPL241C, strain CIN2, stronger effect = lower value 1.01 | S. cerevisiae deletion strains, locus YPL256C, strain CLN2, stronger effect = lower value 0.941 | S. cerevisiae deletion strains, locus YPR119W, strain clb2, stronger effect = lower value 1.02 | S. cerevisiae deletion strains, locus YPR141C, strain kar3, stronger effect = lower value 1.03 | S. cerevisiae deletion strains, locus YPR163C, strain tif3, stronger effect = lower value 1.02 | S. cerevisiae deletion strains, locus YPR167C, strain met16, stronger effect = lower value 1.01 | S. cerevisiae deletion strains, strain wtn01, stronger effect = lower value 1.02 | S. cerevisiae strains, strain wild type, stronger effect = lower value 1
